Measles CPE: protection of cells from measles virus. Measles virus-infected cells, CPE protection, absorbance. protection (pct of control), % at 4 µM. 140,000 compounds, 1.5% hits; in the data active = protection mostly above about 24%, no sharp cut-off; inactive = mostly below about 26%
Calb biofilm kill: kills Candida albicans biofilms. C. albicans biofilm + clotrimazole, Alamar Blue. inhibition, % at 6 µM. 85,000 compounds, 0.14% hits;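 active = inhibition above 20%; inactive = inhibition below 20%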;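 note: preformed 24 hr biofilms exposed to compound for 48 hr; 0% = biofilm without compound and 100% = blank killed by clotrimazole plus chlorhexidine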
cytoskel mod: modifiers of cytoskeleton assembly; 91,000 compounds, 0.18% hits; inhibition, % at 2 µM; AID 836; HUVEC TNFa F-actin phalloidin imaging, high content;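 active = inhibition above the batch mean plus 3 SD and confirmed as a hit by visual image inspection, cut at about 30% in these data, passing the limit was not always enough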
sEH inh: inhibitors of human soluble epoxide hydrolase | P34913 | recombinant human sEH enzymatic activity assay | inhibition, % at 2 µM | 91,000 compounds, 0.34% hits; in the data active = inhibition above about 80%
Target sequence (P34913 whole entry, looked up): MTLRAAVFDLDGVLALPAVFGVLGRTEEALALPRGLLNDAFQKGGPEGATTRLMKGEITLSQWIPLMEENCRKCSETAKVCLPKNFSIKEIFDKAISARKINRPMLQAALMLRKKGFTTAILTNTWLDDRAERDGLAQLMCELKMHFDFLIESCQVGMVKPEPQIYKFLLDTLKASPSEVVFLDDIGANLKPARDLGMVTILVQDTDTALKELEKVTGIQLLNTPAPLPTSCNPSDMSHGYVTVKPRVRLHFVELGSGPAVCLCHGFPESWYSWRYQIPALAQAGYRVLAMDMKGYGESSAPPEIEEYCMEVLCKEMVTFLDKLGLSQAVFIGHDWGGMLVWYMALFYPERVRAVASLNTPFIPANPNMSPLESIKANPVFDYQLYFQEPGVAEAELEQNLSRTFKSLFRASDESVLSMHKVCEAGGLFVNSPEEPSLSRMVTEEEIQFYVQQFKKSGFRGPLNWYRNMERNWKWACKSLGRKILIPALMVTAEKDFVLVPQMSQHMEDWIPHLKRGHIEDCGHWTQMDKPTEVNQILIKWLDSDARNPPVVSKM
sEH activator: soluble epoxide hydrolase (human) activation | purified human sEH enzymatic activity, activator screen | activation, % at 2 µM | 91,000 compounds, 0.04% hits; in the data active = activation above about 37%
An asterisk follows results filed as active; · = no result shown. Most compounds without a hit are left out; they make up all but 1.9% or so of the library.

SMILES	Measles CPE	Calb biofilm kill	cytoskel mod	sEH inh	sEH activator
COc1cc2[nH]c(=O)n(Cc3ccc(C(=O)NC4CCCC4)cc3)c(=O)c2cc1OC	7.8	23.5*	10.5	-5.2	2.2
CCOC(=O)Cn1c(-c2nonc2NC(=O)c2ccccc2F)nc2ccccc21	50.5*	-1.7	-0.9	-3.0	2.7
COc1cc(/C=N/NC(=O)c2ccc(COc3ccccc3Cl)o2)cc(Br)c1O	5.2	·	·	·	·
COCCNC(=O)/C(C#N)=C/C(C)=C/c1ccccc1	21.6	·	·	·	·
Cc1ccc(-c2nnn(CC(=O)N(c3ccccc3)C(C(=O)NC(C)(C)C)c3cccs3)n2)o1 (stereo unspecified)	12.1	5.5	9.1	-2.2	7.4
COc1ccc(NC(=O)Cn2c(=O)sc3ccccc32)c(OC)c1	12.0	-6.5	-3.4	-6.1	7.9
CC(NS(=O)(=O)c1ccc(Br)cc1)C(c1cccs1)N1CCN(C)CC1 (stereo unspecified)	27.3*	5.8	·	·	·
COc1ccc(-n2nc(C(=O)NCC(=O)NCc3ccc(F)cc3)c3ccccc3c2=O)c(OC)c1	86.8*	·	15.0	7.7	-10.4
CN(C)Cc1ccccc1Cc1ccccc1	37.5*	·	·	·	·
Cc1cc(N2CCN(C(=O)c3ccco3)CC2)n2ncc(-c3ccccc3)c2n1	39.3*	-0.5	-37.3	-1.0	1.4
O=c1c2cnn(-c3ccccc3)c2nc(-c2ccco2)n1-c1ccccc1	34.7*	-0.7	-3.1	-2.3	0.5
CCOC(=O)N1CCC(n2c(SCC(=O)N3CCCC3)nc3ccccc3c2=O)CC1	5.8	·	-25.1	-4.3	7.2
Cc1ccc(CN2C(=O)CCC2C(=O)NCc2ccco2)cc1 (stereo unspecified)	8.4	6.9	-21.0	-8.1	9.9
Cc1cc(N2CCN(C)CC2)nc2ccc(NC(=O)c3cccnc3Cl)cc12	7.9	60.9*	·	-6.2	1.7
Cc1ccc(C)c2[nH]c(=O)c(CN(Cc3ccco3)S(=O)(=O)c3ccc4c(c3)OCCO4)cc12	30.4	1.6	0.6	7.8	-8.9
CCCNS(=O)(=O)c1ccc(OCC(=O)N2CCOCC2)cc1	8.9	7.7	-3.7	-8.4	7.7
Cc1nn(C)cc1CNC(=O)c1cc2n(n1)C(C(F)(F)F)CC(c1cccs1)N2 (stereo unspecified)	20.4*	3.4	-41.1	-3.5	4.2
Cc1ccc(C(=O)CC(=O)c2cccc(F)c2)c(O)c1	13.8	·	-12.1	-4.6	6.2
Cc1cc(C)c(C)c(S(=O)(=O)N2CCC(C(=O)Nc3ccccc3N3CCOCC3)CC2)c1C	9.8	·	·	·	·
CCOC(=O)N1CCC(n2c(SCC(=O)N3CCC(C)CC3)nc3ccccc3c2=O)CC1	8.9	24.1*	10.2	8.9	-10.3
Cc1cc[n+](-c2nc([O-])n(-c3ccccc3)c2C=O)cc1	·	2.7	11.5	6.5	-1.5
Cc1csc(=N)n1CC(=O)N1CCc2ccccc21	26.4*	5.5	4.6	·	·
Cn1c(CSCc2ccc(Cl)cc2)nnc1SCC(=O)Nc1nc2ccccc2s1	12.9	4.4	9.5	13.1	-16.1
CCOC(=O)c1ccc(CNCc2ccc(C)cc2)cc1	6.4	·	·	·	·
O=C(NCCCn1ccnc1)c1cc2ccccc2oc1=O	9.2	·	·	·	·
SMILES	Measles CPE	Calb biofilm kill	cytoskel mod	sEH inh	sEH activator
CCCCCNC(=O)CSC1=N/C(=C\c2ccc(Cl)c(Cl)c2)C(=O)N1CC	41.3*	·	7.0	-12.9	13.9
CCOc1ccc(CCNC(=O)COC(=O)c2nc3nc(C)cc(C)n3n2)cc1OCC	3.6	·	·	·	·
C=CCNC(=O)CC(=O)N/N=C/c1cccc(C)c1	8.0	·	·	·	·
COc1ccc(-c2nnc(SCC(=O)NC(=O)NCc3ccccc3)o2)cc1	1.5	3.7	12.2	0.0	-5.5
Cn1c(=O)c2c(nc(SCC(=O)NCc3ccco3)n2C)n(C)c1=O	32.7*	5.0	1.4	-4.8	4.4
CCS(=O)(=O)c1ccc2oc(SCC(=O)NC3CCCC(C)C3C)nc2c1 (stereo unspecified)	18.7*	6.8	1.9	59.9	-59.3
COC(=O)c1cn(NC(=O)c2cccc(F)c2)c(=O)c2ccccc12	10.3	59.7*	·	16.2	-19.8
O=C(CCNC(=O)c1ccccc1Cl)Nc1nc(-c2ccc3ccccc3c2)cs1	9.6	·	·	·	·
CC(=O)N1CCC(N(C(=O)Nc2c(F)cccc2F)C(C)C)CC1	6.3	9.9	-1.0	-10.0	8.3
FC(F)(F)c1nc(N2CCCC2)ncc1-c1nnnn1-c1ccccc1	62.4*	·	-5.0	4.9	-5.0
Cc1nn(CC(=O)Nc2ccc(C(=O)N(C)C)cc2)c(=O)c2ccccc12	14.8	-4.2	34.3*	-24.6	24.6
O=c1oc2ccccc2cc1-c1ccc(O)cc1	2.9	·	·	·	·

Screening results from PubChem BioAssay.
